This is a sample that favours compounds with a hit; in the whole collection about 9.2% have one here.
Lamin A splicing = changes lamin A minigene splicing in HeLa cells. hit rate 0.01% among 200,000. Potency, µM (top dose mostly 46.1 µM), usual class: inhibitors. AID 1487. HeLa LMNA splicing GFP/RFP minigene ratio, 48 h; active means well fitted inhibition curve with a large enough effect in the signal ratio, with a control signal flat, not every such curve was filed as active; inconclusive means small, poorly fitted or top-dose-only effect, or effect the other way, or a change in a side signal; the % refers to the signal ratio
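S3 HeLa stable clones carrying a lamin A-EGFP splicing minigene plus DsRed2 were seeded at 600 cells/well in Opti-MEM with 2% FBS, pin-dosed and incubated 48 h at 37°C. Acumen cytometry (488 nm) gave the GFP/RFP total-intensity ratio.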
KDM4E inh = inhibitors of human JMJD2E histone demethylase. B2RXH2. JMJD2E catalytic domain, FDH-coupled NADH fluorescence (FDH is formaldehyde dehydrogenase). Potency, µM (doses to about 57.1 µM), actives largely listed as inhibitors. hit rate 1.6% among 230,000. AID 2147; further: nearly all actives have a fitted effect of over 50% in size
HPGD inh = blocks human HPGD enzyme activity | P15428 | purified HPGD, NADH fluorescence kinetic, PGE2 substrate | Potency, µM, actives largely listed as inhibitors | hit rate 4.3% among 150,000
Target sequence (P15428 whole entry, looked up): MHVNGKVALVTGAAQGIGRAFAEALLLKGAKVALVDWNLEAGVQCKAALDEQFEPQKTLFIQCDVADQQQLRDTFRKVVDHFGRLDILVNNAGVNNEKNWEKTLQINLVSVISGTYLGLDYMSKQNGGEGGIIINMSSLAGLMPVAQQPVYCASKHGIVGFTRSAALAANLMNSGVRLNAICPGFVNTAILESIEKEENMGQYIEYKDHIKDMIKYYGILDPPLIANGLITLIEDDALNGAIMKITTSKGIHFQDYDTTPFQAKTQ
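20 nM HPGD preincubated 15 min at room temperature with compound in 50 mM Tris-HCl pH 8, 0.01% Tween 20. Started with 1 mM NAD+ and 30 uM prostaglandin E2; NADH fluorescence (360/450 nm) read 5 times over 30-s intervals, last minus first.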
HttQ103 aggreg = inhibitors of mutant huntingtin aggregate formation in PC12 cells | hit rate 1.1% among 220,000 | Potency, µM (series often up to 46.1 µM), actives largely listed as inhibitors | AID 1688 | PC12 HttQ103-GFP aggregates, Acumen cytometry, 40 h; active means well fitted curve in the direction sought with a large enough effect; inconclusive means small, poorly fitted or top-dose-only effect, or another doubt; inactive means no such curve, though single readings can be large; an effect the other way counts as inactive or inconclusive; further: nearly all actives have a fitted effect of over 60% in size
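Huntingtin Q103 exon 1–GFP aggregates in induced PC12 cells (100 nM tebufenozide) were quantified by cytometry from lysates, with compounds dosed in titration.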
ALDH1A1 inh = ALDH1A1 (human) enzyme inhibition; Purified ALDH1A1, NADH fluorescence, propionaldehyde substrate; Potency, µM (series often up to 75.3 µM), hits mostly inhibitors; hit rate 7.3% among 220,000
HTT ATP protect = cytoprotection in Huntington HTT-Q103 PC12 cell model; Potency, µM (doses to about 56.4 µM), actives largely listed as activators; hit rate 0.14% among 230,000; PC12 HTT-Q103 induced, cytoprotection, ATP luminescence, 40 h; active means well fitted curve in the direction sought with a large enough effect; inconclusive means small, poorly fitted or top-dose-only effect, or another doubt; inactive means no such curve, though single readings can be large; an effect the other way counts as inactive or inconclusive; further: nearly all actives have a fitted effect of over 45% in size
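Quantitative HTS on tebufenozide-induced (100 nM) PC12 cells expressing HTTQ103 exon 1–GFP; compounds tested as a concentration series; survival measured via cellular ATP.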
Hits are given with their value; – = inactive; ? = inconclusive; · = not tested or not shown; ! = not active in a repeat; [ ] = dose if it differs, or a comment. Unless noted, the call rests on the fitted dose curve; in most records, active means well fitted inhibition curve with a large enough effect (not every such curve was filed as active); inconclusive means small, poorly fitted or top-dose-only effect, or another doubt; inactive means no such curve, though single readings can be large or run the other way.

SMILES | Lamin A splicing | KDM4E inh | HPGD inh | HttQ103 aggreg | ALDH1A1 inh | HTT ATP protect
COc1cccc(S(=O)(=O)NCc2ccc(C(=O)NCc3ccco3)cc2)c1 | – | – | – | ? | 14µM | –
CCCCCC/C(C)=C1/SC(=S)NC1=O | – | – | 13µM | – | ? | –
CC(C)Cc1ccc(S(=O)(=O)NCc2nc3cccnc3n2Cc2ccccc2)cc1 | – | · | · | · | · | ·
Cc1ccc(CN(C(=O)c2ccc(OCC(C)C)cc2)c2ccccn2)o1 | – | · | · | · | · | ·
O=C(Nc1ccccc1N1CCCC1)c1ccc(Br)o1 | – | – | – | ? | ? | –[0.074 µM]
O=[N+]([O-])c1ccccc1S(=O)(=O)NCCc1ccncc1 | –[9.22 µM] | – | · | – | 18µM | –
CN(CC(=O)Nc1ccc(N2CCOCC2)cc1)Cc1cc(=O)n2ccsc2n1 | –[9.22 µM] | ? | · | – | ? | –
Cc1ccc(C(=O)NCC(=O)OCC(=O)c2ccc3c(c2)OCCO3)cc1C | – | – | – | – | ? | –
Cc1ccc(S(=O)(=O)NC(=O)Nc2cc(C)ccc2F)cc1 | ? | – | – | – | 28.2µM | –
CC(C)NC(=O)c1ccc2c(c1)nnn2C | – | – | – | – | – | –[10 µM]
Cc1ccc(N=Nc2c(C)[nH]n(C(N)=S)c2=O)cc1C | ? | – | – | – | ? | –[10 µM]
N#CC[N+]1(Cc2ccccn2)CCCC1 | · | · | – | · | –[13.5 µM] | –[10 µM]
N/C(=N\OC(=O)C1CC1)c1ccc([N+](=O)[O-])s1 | · | – | · | –[9.22 µM] | – | –[10 µM]
COc1cccc(CNC(=O)N2CCC(CN3CCC(C)CC3)CC2)c1 | – | · | · | · | · | ·
O=C(N/N=C/c1ccco1)c1cccc([N+](=O)[O-])c1 | – | – | – | ? | – | –[10 µM]
c1ccc(COn2c(-c3ccccc3)nc3c2CCc2nonc2-3)cc1 | ? | ? | · | – | 8.9µM | –
C=CCNc1ncnc2sc(SC)nc12 | · | – | · | –[9.22 µM] | – | –[10 µM]
OB(O)c1ccc(B(O)O)cc1 | · | – | – | · | – | –
CCN(CCCc1ccccc1)CCCc1ccccc1 | ? | 8.9µM | – | – | – | –
CCOc1ccccc1N1CCN(c2nc3ccccc3nc2C(C#N)C(=O)OC)CC1 (configuration not stated) | – | – | – | – | – | –
CCC(=O)OCCNc1cc(SCCC(=O)OC)c2nonc2c1[N+](=O)[O-] | ? | – | ? | ? | ? | –[10 µM]
Fc1ccc(-c2n[nH]c(=S)n2/N=C/c2c[nH]c3ccccc23)cc1 | – | – | 2.8µM | – | ? | –[10 µM]
CCc1ccc(CNc2ccc(N3CCN(C(C)=O)CC3)cc2)cc1 | – | ? | – | ? | 22.4µM | –[0.074 µM]
COc1ccc(NC(=O)c2ccco2)cc1NC(=O)c1cccnc1 | – | – | – | 3.2µM | – | –[0.074 µM]
CCCc1cc(C(=O)NNC(=S)Nc2cccc(C)c2)cs1 | ? | – | ? | – | 10µM | –[10 µM]
SMILES | Lamin A splicing | KDM4E inh | HPGD inh | HttQ103 aggreg | ALDH1A1 inh | HTT ATP protect
CNc1ncnc2ccc(-c3ccccc3C)cc12 | – | · | · | · | – | –
CN(/C=C/C(=C\C=[N+](C)c1ccccc1)OCCCS(=O)(=O)[O-])c1ccccc1 | · | – | · | –[9.22 µM] | 32µM | –[10 µM]
CCCCC1=CC2=CC(=O)C(C)(OC(=O)CC)C(=O)C2=CN1Cc1ccc2c(c1)OCO2 (configuration not stated) | ? | 18µM! | – | –[9.22 µM] | –[13.5 µM] | –[10 µM]
O=C(c1cccc(F)c1)N1CCC2(CCCN(c3cccc(-c4ccccc4)c3)C2)CC1 | · | · | – | · | 11.2µM | –
Cc1cc(NC(=O)c2cnn3c(C(F)F)cc(-c4ccccc4)nc23)no1 | – | ? | – | – | ? | –
Cc1ccc(NC(=S)N/N=C/c2c(C)nn(-c3ccccc3)c2N2CCCC2)cc1 | – | – | · | – | ? | –[10 µM]
Cc1cc(C(=O)N2CCCC(CNS(=O)(=O)c3cccs3)C2)nn1C (configuration not stated) | ? | – | · | –[9.22 µM] | 17.8µM | –[10 µM]
